Assay results: PubChem BioAssay AID1347416 (National Center for Advancing Translational Sciences (NCATS), 2020)
Screen size: about 4,100 compounds; about 1,600 (39%) were called active. Roughly 25% stayed inconclusive and do not appear here. This is one part of the list. Unmarked numbers belong to inactive results. Calls follow the shape of the dose curve; as a rule, active = well fitted inhibition curve with a large enough effect; inconclusive = small, poorly fitted or top-dose-only effect; inactive = no such curve, though single readings can be large or run the other way.

assay: qHTS Validation assay for Inhibitors of Plasmodium falciparum Dd2 growth in vitro; also: nearly all actives have a fitted effect of over 70% in size; details: P. falciparum Dd2 in RBCs, SYBR Green growth, 72 h; series mostly up to 28.7 µM; activity change, negative = inhibition: at the top concentration
How it was run: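 P. falciparum Dd2-infected red blood cells (2.5% hematocrit, 0.3% parasitemia) grown 72 h at 37 °C under 5% O2 with compounds in a titration, 29 uM to 0.5 nM final. Growth read as SYBR Green-1 fluorescence after ~16 h lysis; artesunate 300 nM as positive control.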
% is scaled to controls: 0 for no effect and ±100 for the full control effect; potency is read from the fitted curve at half-maximal effect.

| Compound | activity change, negative = inhibition | Potency |
| --- | --- | --- |
| CCOC(=O)C1=Nc2ccccc2C1=[N+]=[N-] |  | 4.22 µM (active) |
| CC1(C)Cc2nc3sc4c(SCC(=O)O)ncnc4c3cc2CO1 | -5.19% |  |
| COC(=O)C1=C(C)N(c2ccc(OC)cc2)C(C)=C(C(=O)OC)C1c1ccccc1 |  | 9.44 µM (active) |
| CC(Oc1ccc(F)cc1)C(=O)Nc1cc(Cl)ccc1-n1cncn1 (configuration not stated) |  | 6.68 µM (active) |
| CCN1CCN(Cc2ccc(NC(=O)c3cc(NC(=O)C(=O)c4c[nH]c5ccccc45)cc(OC)c3)cc2C(F)(F)F)CC1 |  | 0.668 µM (active) |
| CCN1CCN(C(=O)c2ccc3c(Cl)c4c(nc3c2)CCCC4)CC1 | -2.92% |  |
| COc1ccc(/C(C)=N/NC(=S)NCCc2ccccc2)c(O)c1 |  | 3.35 µM (active) |
| O=C(NCc1nc(-c2ncccn2)no1)c1csc(-c2cccs2)n1 | 8.58% |  |
| O=C(C1=C[C@H](c2csc3ccccc23)C[C@H](OCCCCO)O1)N1CCN(Cc2ccc3c(c2)OCO3)CC1 |  | 13.3 µM (active) |
| CN1CCCCCC(O)c2cc(C(=O)N3CCN(Cc4ccccc4)CC3)ccc21 (configuration not stated) | -27.5% |  |
| COc1ccc(-c2noc(-c3cccn3CC(=O)Nc3ccccc3F)n2)cc1F |  | 4.22 µM (active) |
| O=C(CCC1CCN(S(=O)(=O)c2ccccc2)CC1)NCc1ccc(F)cc1 | -28.6% |  |
| CCCc1noc(-c2ccn3c(CNC(=O)c4ccc5ccccc5n4)nnc3c2)n1 | -9.45% |  |
| COc1ccc(CN2CC[C@H](c3nnc(-c4ccccc4F)o3)C2)cc1 | 6.78% [at 43.1 µM] |  |
| COc1ccc(S(=O)(=O)N2CCC(CC(=O)NCc3ccccc3)C2)cc1 (configuration not stated) | 3.39% |  |
| Cc1ccc(-n2nc3c(c2NC(=O)C(C)C)CS(=O)(=O)C3)c(C)c1 | 26.2% |  |
| COc1ccc2ncc3c(-c4ccc(C)c(C)c4)nn(CC(=O)NC4CCCCC4)c3c2c1 | 31% |  |
| O=c1[nH]c(C2CCN(S(=O)(=O)/C=C/c3ccccc3)CC2)nc2c1nnn2Cc1ccc(F)cc1 |  | 13.3 µM (active) |
| Nc1nc(N)c2cc(Sc3ccc4ccccc4c3)ccc2n1 |  | 1.33 µM (active) |
| Cc1ccc(S(=O)(=O)c2nc(S(=O)(=O)c3ccccc3)sc2NCCCOC(C)C)cc1 |  | 0.596 µM (active) |
| Cc1ccc(/C=N/Nc2cc(C)nc(NCc3ccccc3)n2)cc1 |  | 5.31 µM (active) |
| COc1cccc(NC(=O)c2sc3nc(C)c(C(=O)Nc4ccc(C)cc4C)c(-c4cccs4)c3c2N)c1 |  | 5.96 µM (active) |
| CCOc1ccc(-n2c(SCC(N)=O)nc3sc4c(c3c2=O)CCN(C)C4)cc1 |  | 15 µM (active) |
| COc1ccc(C2C=C(c3ccc(F)cc3)Nc3nc(-c4ccc(Cl)cc4)nn32)cc1 (configuration not stated) |  | 0.75 µM (active) |
| CC(C)(C)C1CCC2(CC1)NC(=O)N(CC(=O)NC1CCCCC1)C2=O (configuration not stated) | 7.63% |  |

| Compound | activity change, negative = inhibition | Potency |
| --- | --- | --- |
| COC[C@@H]1CN(Cc2ccc(OC)c(C)c2)C[C@H]1C(=O)N(C)C | 5.52% |  |
| CC(C)CCNC(=O)c1cnc2c(c1)N(C(=O)Cc1cn(C)c3ccccc13)CCC2 | -13% [at 43.1 µM] |  |
| O=C(Nc1ccc([N+](=O)[O-])cc1)Nc1nc(-c2ccc(Cl)s2)cs1 |  | 2.99 µM (active) |
| O=C1C2=C(Nc3ccccc3SC2c2ccco2)c2ccccc21 (configuration not stated) |  | 4.73 µM (active) |
| O=C(c1cnc2n1CCN(CCc1ccccc1)CC2)N1CCC(c2ccccc2)CC1 | -14.7% [at 43.1 µM] |  |
| Cc1ccc(C)c(NC2=C(c3ccc(C(F)(F)F)cc3)C(=O)c3ccccc32)c1 |  | 4.73 µM (active) |
| O=C1NC(=NC2CCCC2)C2(CCN(Cc3ccc(F)cc3)C2)N1c1cc(F)cc(F)c1 (configuration not stated) |  | 10.6 µM (active) |
| CCOC(=O)Cc1csc(NC(=S)NC(=O)c2ccc(C)cc2)n1 | 37.3% |  |
| CC(=O)c1cccc(N(C(=O)Cn2nnc3ccccc32)C(C(=O)NCc2ccccc2)c2ccc(F)cc2)c1 (configuration not stated) | 25.6% |  |
| CCOC(=O)N1CCc2c(sc3c2c(=O)n(-c2ccccc2C(F)(F)F)c(=O)n3Cc2ccccc2C)C1 |  | 13.3 µM (active) |
| CCOC(=O)c1cc(-c2ccc(OC)cc2)n(CCC(=O)Nc2cccc(C(C)=O)c2)c1C |  | 0.211 µM (active) |
| COc1cc(C)ccc1OCCSc1nc2ccc(NC(=O)c3cccs3)cc2s1 |  | 13.3 µM (active) |
| Cc1cc(Nc2ccc(Br)c(C)c2)n2nc(C)nc2n1 |  | 1.33 µM (active) |
| CNC(=O)[C@H]1C[C@H](Oc2ccccc2)CN1Cc1c[nH]c2ccc(OC)cc12 | -11.3% |  |
| Cc1c(Cl)cccc1Nc1nn2c(=O)c3ccc(C(=O)NCCc4ccccc4)cc3nc2s1 |  | 7.5 µM (active) |
| COCCNC(=O)[C@@H]1C[C@@H](O)CN1C1CCN(C(=O)Cc2ccccc2)CC1 | 0.0678% |  |
| CCOC(=O)c1[nH]c(C)c(CCC(=O)N2CCN(c3cccc(C)c3C)CC2)c1C |  | 1.33 µM (active) |
| CC1=C(C(=O)NCc2ccccn2)C2(CCC(C)CC2)OC1=O (configuration not stated) | 26.2% |  |
| COc1cccc(C2Cn3nnc(-c4nc(-c5ccccc5Br)no4)c3CO2)c1 (configuration not stated) | -18.1% |  |
| COc1ccc(C(=O)NCCn2ccn3nc(-c4cc(C)ccc4C)cc3c2=O)cc1OC | -17.3% |  |
| CCNc1nc(NC(C)CC)nc(ON=C(C)C)n1 (configuration not stated) |  | 8.41 µM (active) |
| CSc1nnc(-c2cc3ccccc3cc2O)n1C |  | 7.5 µM (active) |
| COc1cc(C#Cc2c(-c3cncn3C)n(C)c3ccc(-c4ccc(OC)c(OC)c4)cc23)cc(OC)c1 |  | 4.73 µM (active) |
| Cc1ccc(NC(=O)c2cc(-c3ccc[nH]3)n[nH]2)cc1C | -25.4% |  |
| O=C(CC1CCN(C(=O)c2cccs2)C1)NCc1ccccc1 (configuration not stated) | 9.3% |  |

| Compound | activity change, negative = inhibition | Potency |
| --- | --- | --- |
| Cc1cc(C(=O)Nc2cnn(Cc3ccc(Cl)cc3Cl)c2)no1 |  | 9.44 µM (active) |
| CCN1c2cc(C(=O)Nc3ccc4c(c3)CCC4)ccc2C(=O)N2CCCCC21 (configuration not stated) | -10% |  |
| Cc1nnc(-c2cc(Nc3cccc(N(C)C)c3)ccn2)n1Cc1ccccc1 | -11% [at 43.1 µM] |  |
| Cc1ccc(C)c(OCC(=O)Nc2cc(C(=O)O)cc(C(=O)O)c2)c1 | -0.159% |  |
| O=C1NCCCCCCN(Cc2ccncc2)[C@@H]2CN(C(=O)NC3CCCCC3)CC[C@@H]12 | 5.81% |  |
| CCCCn1c2ccccc2c2nnc(SCC(=O)Nc3ccc(NC(C)=O)cc3)nc21 | 9.73% |  |
| COc1cc2nc(SCc3ccc(F)cc3)n3nc(CCn4c(C)nc5ccccc54)nc3c2cc1OC |  | 2.99 µM (active) |
| O=C(Cn1cccc1-c1nc(-c2ccc(F)cc2)no1)NCCc1ccccc1 | 0.293% |  |
| O=S(=O)(c1ccc(Cl)cc1)N1CCN(Cc2ccc(O)c3ncccc23)CC1 |  | 13.3 µM (active) |
| O=C(Nc1nccs1)C1c2ccccc2C(=O)N(C2CCCC2)C12CCCC2 (configuration not stated) |  | 4.22 µM (active) |
| CCN(CC)C(=O)Cn1c(=O)n(-c2ccc(Cl)cc2)c(=O)c2c3c(sc21)CCCCC3 | 18.7% |  |
| Cc1cccc(N2CCN(c3cccc(C)c3)C2c2cccnc2)c1 |  | 5.96 µM (active) |
| O[C@@H]1CC(CNCC2CCCC2)(COc2ccc(C(F)(F)F)cn2)C[C@@H]1O (some centres not stated) |  | 5.31 µM (active) |
| COc1ccc2nc(C[C@@H]3C[C@@H](C(C)C)[C@H](CNCc4ccccn4)C=C3C)[nH]c2c1 |  | 0.769 µM (active) |
| COCCNC(=O)C1COC2(CCN(C(=O)c3ccc(Cl)cc3)CC2)N1C(=O)c1ccccc1C (configuration not stated) | -12.4% |  |
| Cc1noc(-c2ccn3c(CNC(=O)c4ccccc4Cl)nnc3c2)n1 | 10.4% |  |
| O=C(Nc1nc2c(F)cccc2s1)c1ccc(S(=O)(=O)N2CCCc3ccccc32)cc1 | 23.7% |  |
| CC(C)(Oc1nn(Cc2cccc(Cl)c2)c2ccccc12)C(=O)NCCN1CCOCC1 |  | 5.31 µM (active) |
| COCCOc1cc(-c2noc([C@@H]3CCCN3CC3CC3)n2)ccn1 |  | 15.3 µM (active) |
| CC(C)(C)NC(=O)C1CCCN(C2CCN(C3Cc4ccccc4C3)CC2)C1 (configuration not stated) | -11.4% |  |
| O=C(NCCc1ccncc1)c1ccc(-c2nnc3ccc(NC(=O)C4CCC4)cn23)cc1 |  | 2.99 µM (active) |
| COc1ccc(O)c(C(=O)c2cnc3c(c2)c(-c2ccc(F)cc2)c(C#N)c(=O)n3C)c1 |  | 5.96 µM (active) |
| CCOC(=O)c1ccc2c(c1)N(CC(=O)N(C)c1ccccc1)C(=O)c1ccccc1S2 |  | 10.6 µM (active) |
| Cn1nc(C(F)(F)F)c(-c2cccc(C(F)(F)F)c2)c1NC(=O)Nc1ccc(F)cc1 |  | 2.37 µM (active) |
| CCCCN(CC)CCNC(=O)c1cc2c(-c3ccc(Cl)cc3)nn(C)c2s1 |  | 0.668 µM (active) |

| Compound | activity change, negative = inhibition | Potency |
| --- | --- | --- |
| Cc1ccc(-c2nc(NC(=O)c3cc(C(C)(C)C)nn3C)sc2C)cc1Cl |  | 10.6 µM (active) |
| COc1cc2nc(Nc3ccc(C)c(Cl)c3)nc(N)c2cc1OC |  | 2.11 µM (active) |
| Cc1cccc(N2CCN(c3nc4ccccc4c4nnc(C)n34)CC2)c1C |  | 5.31 µM (active) |
| O=C(CCc1cc2ccccc2[nH]c1=O)N1CCCCC1 | -6.44% |  |
| OCc1cccc(-c2ccc3ncc(Nc4ccc(OCCN5CCCC5)cc4)n3n2)c1 |  | 3.44 µM (active) |
| O=C(c1ccccc1OCC1CCCN(Cc2ccncc2F)C1)N1CCCCC1 (configuration not stated) |  | 10.6 µM (active) |
| CC(=O)Nc1ccc2nnc(-c3ccc(C(=O)N4CCCCCC4)cc3)n2c1 |  | 8.41 µM (active) |
| Cn1c(CN2CCCCC2)nnc1C1CCCN(C(=O)c2cocn2)C1 (configuration not stated) | 0% |  |
| c1ccc(Oc2nc(-c3ccccn3)nc3ccccc23)cc1 |  | 7.5 µM (active) |
| Cc1nn2c(c1-c1ccccc1C(C)C)N(CCC(C)C)CCC2 |  | 2.17 µM (active) |
| O=C(c1ccsc1)N1CCCCCC1c1nc(-c2cccnc2)no1 (configuration not stated) | 9.04% |  |
| CCn1cc(CN2CCC(N3CC(OCC4CC4)C34CCCCC4)CC2)cn1 (configuration not stated) |  | 8.41 µM (active) |
| CC(C)[C@@H]1CN(S(=O)(=O)c2ccc(Cl)cc2Cl)C[C@H]1N(C)C |  | 6.68 µM (active) |
| COc1ccc(N2C(N)=NC(N)=NC2(C)C)cc1 | 10.9% |  |
| CN(CC1CCOCC1)S(=O)(=O)c1ccc(C(F)(F)F)cc1 | -9.41% |  |
| OC(c1ccc(Cl)cc1)C(CN1CCOCC1)c1ccccc1 (configuration not stated) |  | 2.99 µM (active) |
| Cc1ccc(Sc2ccc(NC(=O)CCl)cc2)cc1C |  | 9.44 µM (active) |
| CC(=O)c1cccc(NS(=O)(=O)c2cc(-c3cnc(C4CC4)o3)ccc2C)c1 | 8.42% |  |
| C[C@]1(CO)[C@H]2Cc3sc(NC(=O)C4CCCCC4)nc3[C@@H](CC(=O)NCc3cccnc3)[C@]2(C)CC[C@H]1O | -11.7% |  |
| CCN(CC)CCNC(=O)c1ccc(NC(=O)c2ccc(S(=O)(=O)N3CCCCCC3)cc2)cc1 |  | 8.41 µM (active) |
| O=C1NC(=NC2CCCC2)C2(CCN(Cc3ccsc3)C2)N1c1cccnc1 (configuration not stated) | -11.2% |  |
| O=C(Oc1c(CN2CCOCC2)cc(Cl)c2cccnc12)c1ccccc1Br |  | 7.5 µM (active) |
